Compound: Nc1ncnc2c1ncn2[C@@H]1O[C@H](COP(=O)(O)OP(=O)(O)OP(=O)(O)O)[C@@H](O)[C@H]1O [adenosine 5'-triphosphate]
Experiment: log2 fold change of tryptic peptide abundance, ligand vs vehicle (limited proteolysis) (log2 ratio); higher = more trypsin-susceptible (destabilized)
Conditions: ligand concentration: 5 mM; sample: E. coli desalted lysate; replicate design: treated before aliquoting
Procedure: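 HT-PELSA: desalted E. coli K-12 BW25113 lysate (with 12 mM MgCl2) incubated with 5 mM ATP (pH 7) or water for 30 min at 25 C, then a 4 min trypsin pulse at 22 C. Peptides were quantified by DIA-MS (4 replicates). Value is the peptide log2 fold change (treated/control); negative = stabilized. Scale: negative = ligand-stabilized region.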
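Also: lysate desalted by size exclusion to strip endogenous ATP, peptide intensities built from DIA-NN precursor signals, and peptides missing any value discarded before comparison.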

Sequence of UniProt P78061 (P78061 whole entry): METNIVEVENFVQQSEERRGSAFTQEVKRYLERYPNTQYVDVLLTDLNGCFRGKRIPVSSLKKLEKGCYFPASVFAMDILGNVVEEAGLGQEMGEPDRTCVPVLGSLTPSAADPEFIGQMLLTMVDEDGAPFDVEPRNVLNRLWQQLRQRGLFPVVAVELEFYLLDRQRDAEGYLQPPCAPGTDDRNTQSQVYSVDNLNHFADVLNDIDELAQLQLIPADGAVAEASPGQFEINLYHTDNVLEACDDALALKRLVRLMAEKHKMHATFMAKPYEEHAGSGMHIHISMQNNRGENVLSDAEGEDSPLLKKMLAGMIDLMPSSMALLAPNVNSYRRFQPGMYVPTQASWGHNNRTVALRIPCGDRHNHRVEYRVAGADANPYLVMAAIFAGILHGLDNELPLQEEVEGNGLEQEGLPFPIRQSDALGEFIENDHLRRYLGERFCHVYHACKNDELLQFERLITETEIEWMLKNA
Sequence of UniProt P10371 (P10371 whole entry): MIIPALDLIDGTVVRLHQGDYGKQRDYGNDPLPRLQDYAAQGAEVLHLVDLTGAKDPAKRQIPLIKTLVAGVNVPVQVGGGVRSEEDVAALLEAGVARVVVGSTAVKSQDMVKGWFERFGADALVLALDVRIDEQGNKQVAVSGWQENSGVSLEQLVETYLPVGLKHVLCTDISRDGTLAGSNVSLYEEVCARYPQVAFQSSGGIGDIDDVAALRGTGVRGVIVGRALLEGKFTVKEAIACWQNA
Sequence of UniProt P37188 (P37188 whole entry): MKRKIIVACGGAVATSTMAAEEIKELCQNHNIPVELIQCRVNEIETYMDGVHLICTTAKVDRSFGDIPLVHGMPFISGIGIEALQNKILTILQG
Sequence of UniProt Q46868 (Q46868 whole entry): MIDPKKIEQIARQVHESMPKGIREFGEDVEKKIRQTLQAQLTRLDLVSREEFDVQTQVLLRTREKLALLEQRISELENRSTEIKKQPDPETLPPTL
Sequence of UniProt P76550 (P76550 whole entry): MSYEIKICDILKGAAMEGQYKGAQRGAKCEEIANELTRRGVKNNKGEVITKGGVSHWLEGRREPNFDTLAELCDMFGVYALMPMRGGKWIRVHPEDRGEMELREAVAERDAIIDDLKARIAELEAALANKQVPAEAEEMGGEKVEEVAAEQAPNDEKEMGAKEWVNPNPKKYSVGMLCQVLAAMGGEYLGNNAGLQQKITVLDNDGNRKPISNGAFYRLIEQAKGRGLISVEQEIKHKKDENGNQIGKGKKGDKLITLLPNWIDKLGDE
Sequence of UniProt Q46800 (Q46800 whole entry): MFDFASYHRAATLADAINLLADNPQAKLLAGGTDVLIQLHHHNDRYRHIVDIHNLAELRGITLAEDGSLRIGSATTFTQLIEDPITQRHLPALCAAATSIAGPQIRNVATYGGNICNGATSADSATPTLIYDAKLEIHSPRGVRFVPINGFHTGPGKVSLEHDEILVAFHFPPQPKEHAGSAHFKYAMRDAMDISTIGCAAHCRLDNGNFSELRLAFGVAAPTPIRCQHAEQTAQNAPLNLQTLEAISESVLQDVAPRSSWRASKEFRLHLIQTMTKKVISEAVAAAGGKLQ
Sequence of UniProt P32662 (P32662 whole entry): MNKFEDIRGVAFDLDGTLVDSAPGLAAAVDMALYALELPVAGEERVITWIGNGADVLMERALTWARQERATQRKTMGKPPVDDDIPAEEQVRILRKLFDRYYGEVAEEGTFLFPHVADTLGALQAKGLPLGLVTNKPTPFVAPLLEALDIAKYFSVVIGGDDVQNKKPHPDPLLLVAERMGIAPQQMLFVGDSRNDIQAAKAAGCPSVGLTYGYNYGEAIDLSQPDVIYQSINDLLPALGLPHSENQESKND
Sequence of UniProt P56258 (P56258 whole entry): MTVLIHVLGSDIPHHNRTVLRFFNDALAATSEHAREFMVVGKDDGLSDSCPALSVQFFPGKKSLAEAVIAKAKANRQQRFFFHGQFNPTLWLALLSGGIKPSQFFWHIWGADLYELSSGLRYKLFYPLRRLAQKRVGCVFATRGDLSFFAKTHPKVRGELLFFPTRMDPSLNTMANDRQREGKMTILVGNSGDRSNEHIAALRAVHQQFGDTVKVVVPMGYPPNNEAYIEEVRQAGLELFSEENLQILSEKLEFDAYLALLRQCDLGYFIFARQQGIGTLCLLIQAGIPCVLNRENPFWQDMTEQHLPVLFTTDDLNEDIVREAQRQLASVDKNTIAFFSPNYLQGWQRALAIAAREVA
Sequence of UniProt P75919 (P75919 whole entry): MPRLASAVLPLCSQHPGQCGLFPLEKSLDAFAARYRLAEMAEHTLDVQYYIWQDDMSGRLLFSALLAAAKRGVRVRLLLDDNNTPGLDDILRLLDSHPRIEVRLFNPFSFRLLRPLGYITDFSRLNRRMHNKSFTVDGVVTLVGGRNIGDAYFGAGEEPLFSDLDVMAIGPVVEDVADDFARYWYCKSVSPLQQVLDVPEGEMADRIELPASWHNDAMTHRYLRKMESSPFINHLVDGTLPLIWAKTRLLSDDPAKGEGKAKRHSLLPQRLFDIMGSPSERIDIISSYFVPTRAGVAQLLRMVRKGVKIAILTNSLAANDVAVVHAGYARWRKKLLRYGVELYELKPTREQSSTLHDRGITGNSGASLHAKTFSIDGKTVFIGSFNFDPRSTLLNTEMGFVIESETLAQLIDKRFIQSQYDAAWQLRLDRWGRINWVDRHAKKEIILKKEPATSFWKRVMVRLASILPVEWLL
Sequence of UniProt P07001 (P07001 whole entry): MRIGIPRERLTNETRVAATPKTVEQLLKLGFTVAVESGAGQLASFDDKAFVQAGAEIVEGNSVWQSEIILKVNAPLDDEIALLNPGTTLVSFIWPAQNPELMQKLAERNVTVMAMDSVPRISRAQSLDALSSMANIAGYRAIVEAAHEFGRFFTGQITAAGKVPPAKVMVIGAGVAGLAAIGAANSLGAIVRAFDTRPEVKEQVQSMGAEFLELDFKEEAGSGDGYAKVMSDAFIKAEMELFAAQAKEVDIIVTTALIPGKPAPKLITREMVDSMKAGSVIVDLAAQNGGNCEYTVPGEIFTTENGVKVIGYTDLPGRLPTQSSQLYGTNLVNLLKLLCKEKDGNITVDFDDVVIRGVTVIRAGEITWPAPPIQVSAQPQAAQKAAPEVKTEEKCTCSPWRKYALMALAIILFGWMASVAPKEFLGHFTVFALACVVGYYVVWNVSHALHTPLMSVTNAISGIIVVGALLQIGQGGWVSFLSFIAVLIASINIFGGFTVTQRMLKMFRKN
Sequence of UniProt P25437 (P25437 whole entry): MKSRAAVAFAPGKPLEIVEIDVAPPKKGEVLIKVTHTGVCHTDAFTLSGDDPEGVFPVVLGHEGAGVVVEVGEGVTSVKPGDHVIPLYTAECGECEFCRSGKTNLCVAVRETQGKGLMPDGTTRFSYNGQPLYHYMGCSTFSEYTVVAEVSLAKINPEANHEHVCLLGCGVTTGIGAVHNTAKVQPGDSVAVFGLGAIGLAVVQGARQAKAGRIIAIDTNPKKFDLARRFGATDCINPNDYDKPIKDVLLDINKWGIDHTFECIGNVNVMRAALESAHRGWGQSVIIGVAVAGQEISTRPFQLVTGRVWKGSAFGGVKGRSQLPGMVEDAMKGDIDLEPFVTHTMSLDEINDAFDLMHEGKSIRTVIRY
Sequence of UniProt P0ACL0 (P0ACL0 whole entry): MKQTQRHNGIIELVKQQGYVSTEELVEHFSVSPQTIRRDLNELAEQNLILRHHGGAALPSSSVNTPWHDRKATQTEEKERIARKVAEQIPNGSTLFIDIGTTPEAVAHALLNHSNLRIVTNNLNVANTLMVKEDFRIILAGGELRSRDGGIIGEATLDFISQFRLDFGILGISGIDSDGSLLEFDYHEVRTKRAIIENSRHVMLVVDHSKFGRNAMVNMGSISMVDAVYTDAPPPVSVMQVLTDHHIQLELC
Sequence of UniProt P39343 (P39343 whole entry): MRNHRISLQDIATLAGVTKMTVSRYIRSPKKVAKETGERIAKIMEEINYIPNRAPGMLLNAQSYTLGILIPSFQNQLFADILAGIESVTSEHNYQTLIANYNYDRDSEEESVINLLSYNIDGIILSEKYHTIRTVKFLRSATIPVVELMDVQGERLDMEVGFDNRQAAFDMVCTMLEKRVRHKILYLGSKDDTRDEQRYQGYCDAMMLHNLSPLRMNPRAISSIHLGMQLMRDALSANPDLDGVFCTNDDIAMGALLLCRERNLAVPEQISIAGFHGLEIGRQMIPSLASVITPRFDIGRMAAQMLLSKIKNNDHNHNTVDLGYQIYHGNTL
Sequence of UniProt P31680 (P31680 whole entry): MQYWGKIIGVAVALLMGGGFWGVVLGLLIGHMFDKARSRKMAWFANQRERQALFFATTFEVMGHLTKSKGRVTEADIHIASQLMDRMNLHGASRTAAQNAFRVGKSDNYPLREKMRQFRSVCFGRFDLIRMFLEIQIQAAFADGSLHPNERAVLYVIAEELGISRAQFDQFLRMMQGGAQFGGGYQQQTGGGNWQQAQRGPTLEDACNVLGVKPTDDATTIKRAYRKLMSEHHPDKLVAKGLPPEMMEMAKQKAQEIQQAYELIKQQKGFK
Sequence of UniProt P20966 (P20966 whole entry): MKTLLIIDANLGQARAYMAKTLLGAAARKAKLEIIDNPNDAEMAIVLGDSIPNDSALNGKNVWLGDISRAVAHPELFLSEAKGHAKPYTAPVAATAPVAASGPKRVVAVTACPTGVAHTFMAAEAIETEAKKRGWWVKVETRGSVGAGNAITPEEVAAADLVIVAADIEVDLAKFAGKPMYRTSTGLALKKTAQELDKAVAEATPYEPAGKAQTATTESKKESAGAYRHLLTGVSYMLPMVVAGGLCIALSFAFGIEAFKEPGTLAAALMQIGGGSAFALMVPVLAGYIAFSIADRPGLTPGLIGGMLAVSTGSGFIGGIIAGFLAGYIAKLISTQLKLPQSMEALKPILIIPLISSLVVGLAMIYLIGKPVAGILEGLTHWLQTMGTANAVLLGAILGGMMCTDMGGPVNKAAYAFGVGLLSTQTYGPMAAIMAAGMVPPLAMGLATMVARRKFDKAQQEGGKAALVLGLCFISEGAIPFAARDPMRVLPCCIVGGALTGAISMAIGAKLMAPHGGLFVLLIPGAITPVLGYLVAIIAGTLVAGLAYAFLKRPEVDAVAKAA

| Target | log2 fold change |
| --- | --- |
| UniProt P0ACL0 (peptide sequence: IILAGGELR, peptide start residue: 137) | -0.596 |
| UniProt P46837 (peptide sequence: AEDEAINVFAR, peptide start residue: 303) | 0.79 |
| UniProt P0ACW4 (peptide sequence: GGISHCTAGGK, peptide start residue: 30) | -0.911 |
| UniProt P09152 (peptide sequence: GHEFMLK, peptide start residue: 724) | 0.491 |
| UniProt P25437 (peptide sequence: SQLPGMVEDAMK, peptide start residue: 321) | -0.846 |
| UniProt P0AB96 (peptide sequence: LCRPSEVVLEILPDAQK, peptide start residue: 105) | 0.492 |
| UniProt P07001 (peptide sequence: FFTGQITAAGK, peptide start residue: 152) | -0.651 |
| UniProt P33343 (peptide sequence: LSLITNDKITGNDK, peptide start residue: 95) | -0.561 |
| UniProt P45568 (peptide sequence: ESLVTCGR, peptide start residue: 126) | 0.779 |
| UniProt P76550 (peptide sequence: PISNGAFYR, peptide start residue: 210) | -0.83 |
| UniProt P30176 (peptide sequence: LVEHTENDAYWGDGGHGK, peptide start residue: 123) | -0.814 |
| UniProt P56258 (peptide sequence: VGCVFATR, peptide start residue: 136) | -0.934 |
| UniProt P06987 (peptide sequence: VGDLSTEMIEHFFR, peptide start residue: 290) | -1.32 |
| UniProt P77171 (peptide sequence: GRQGAQLTLPGEQFLTHAVR, peptide start residue: 61) | 0.909 |
| UniProt P27431 (peptide sequence: EMMLELINQPEHFK, peptide start residue: 252) | 0.714 |
| UniProt P78061 (peptide sequence: FCHVYHACK, peptide start residue: 441) | -1.83 |
| UniProt P39364 (peptide sequence: IIGQLMSDIR, peptide start residue: 82) | -0.915 |
| UniProt P30855 (peptide sequence: YSQTSAGR, peptide start residue: 888) | 0.38 |
| UniProt P30750 (peptide sequence: TVFGNVALPLELDNTPKDEVKR, peptide start residue: 98) | 0.668 |
| UniProt P39343 (peptide sequence: IKNNDHNHNTVDLGYQIYHGNTL, peptide start residue: 310) | -0.756 |

| Target | log2 fold change |
| --- | --- |
| UniProt P77215 (peptide sequence: AWFTGGATAEK, peptide start residue: 11) | -0.425 |
| UniProt P35340 (peptide sequence: MTLTEIVAKIDTGAEKR, peptide start residue: 186) | 1.22 |
| UniProt P77279 (peptide sequence: NIAELSGGEK, peptide start residue: 134) | -0.683 |
| UniProt Q46868 (peptide sequence: QVHESMPK, peptide start residue: 13) | -0.305 |
| UniProt P39400 (peptide sequence: VLGHEICGEIVGLGK, peptide start residue: 59) | -1.26 |
| UniProt P61887 (peptide sequence: FGVVEFDDNFR, peptide start residue: 143) | -0.44 |
| UniProt P10371 (peptide sequence: DYGNDPLPR, peptide start residue: 26) | -0.955 |
| UniProt P77399 (peptide sequence: TQGNYPATER, peptide start residue: 240) | -0.418 |
| UniProt P75919 (peptide sequence: LLSDDPAKGEGK, peptide start residue: 249) | -0.826 |
| UniProt P20966 (peptide sequence: FAGKPMYR, peptide start residue: 175) | 1.06 |
| UniProt P37188 (peptide sequence: VNEIETYMDGVHLICTTAKVDR, peptide start residue: 41) | 0.402 |
| UniProt P31680 (peptide sequence: LMSEHHPDKLVAK, peptide start residue: 228) | -0.381 |
| UniProt P25535 (peptide sequence: LADTLPGVKPQLIR, peptide start residue: 374) | 0.527 |
| UniProt P39280 (peptide sequence: IHSRLPIVIPAR, peptide start residue: 193) | 1.51 |
| UniProt P76558 (peptide sequence: TNLFMKPIFSQAR, peptide start residue: 427) | 0.538 |
| UniProt P02359 (peptide sequence: FVNILMVDGK, peptide start residue: 26) | 0.921 |
| UniProt Q46800 (peptide sequence: LAFGVAAPTPIR, peptide start residue: 215) | 0.403 |
| UniProt P37028 (peptide sequence: IVALKPDLVIAWR, peptide start residue: 74) | 0.465 |
| UniProt P32662 (peptide sequence: TMGKPPVDDDIPAEEQVR, peptide start residue: 75) | 0.514 |
| UniProt P25740 (peptide sequence: HYAAFER, peptide start residue: 123) | -0.355 |

Reference: the supplement of paper PMC12819154, “High-throughput peptide-centric local stability assay extends protein–ligand identification to membrane proteins, tissues and bacteria” (Nature Structural & Molecular Biology, 2025)
